Reference: PubChem BioAssay (NCI)
Compounds without any hit were thinned out: in the full panel of roughly 79,000, 15% have a hit. Unmarked numbers belong to inactive results. Calls of active or inactive are those of the source. Rule as the data show it: active = growth inhibition above about 70%; inactive = the rest.

Experiments:
[1] = NCI Yeast Anticancer Drug Screen. Data for the rad52 strain (AID 147);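 also: 0% = growth of vehicle-treated control cultures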; details: S. cerevisiae rad52 mutant growth inhibition, stronger effect = higher value
Outline: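 Measured: yeast growth inhibition. System: strain with a defined DNA damage repair alteration. Reference: vehicle-treated control cultures.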

[2] = NCI Yeast Anticancer Drug Screen. Data for the wt1 strain (AID 149);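 also: 0% = growth of vehicle-treated wt1 cultures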; details: S. cerevisiae wt1 strain (SPY 50644) growth inhibition, stronger effect = higher value
Outline: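 wt1 yeast, compound-treated; % growth inhibition vs vehicle control.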

[3] = NCI Yeast Anticancer Drug Screen. Data for the rad50EPP+ strain (AID 151);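 also: 0% = growth of vehicle-treated control cultures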; details: S. cerevisiae rad50 mutant strain, stronger effect = higher value
Outline: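 One strain with a rad50 alteration (rad50EPP+) was compound-treated, its growth then compared to that of vehicle controls.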

[4] = NCI Yeast Anticancer Drug Screen. Data for the rad50 strain (AID 155);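 also: 0% = growth of vehicle-only cultures of the same strain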; details: S. cerevisiae rad50 strain growth inhibition, stronger effect = higher value
Outline: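 Genetically altered yeast (DNA repair pathway); compound treatment; growth inhibition vs vehicle ctrl.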

[5] = NCI Yeast Anticancer Drug Screen. Data for the mec2-1 strain (AID 157); details: S. cerevisiae mec2-1 strain, stronger effect = higher value
Outline: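 Test agents were screened against the mec2-1 yeast strain, with defined DNA repair or cell cycle alteration. Growth was scored as inhibition against vehicle-only controls.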

[6] = NCI Yeast Anticancer Drug Screen. Data for the rad14 strain (AID 159);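 also: 0% = growth of vehicle-treated control cultures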; details: S. cerevisiae rad14 strain growth inhibition, stronger effect = higher value
Outline: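 Test compounds were applied to a repair-deficient yeast strain. Its growth was then compared with that of cultures given vehicle alone, and inhibition was expressed relative to those controls.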

[7] = NCI Yeast Anticancer Drug Screen. Data for the sgs1 mgt1 strain (AID 161);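 also: 0% = growth of cultures given vehicle only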; details: S. cerevisiae sgs1 mgt1 strain, stronger effect = higher value
Outline: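 Inhibition of yeast growth, normalised to vehicle-treated controls, is reported for a strain bearing genetic alterations in DNA damage repair.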

[8] = NCI Yeast Anticancer Drug Screen. Data for the CLN2oe strain (AID 163);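 also: 0% = growth of vehicle-only control cultures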; details: S. cerevisiae CLN2oe strain, stronger effect = higher value
Outline: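 Here, growth inhibition in a cell-cycle-altered yeast strain after compound exposure was quantified against vehicle control growth.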

[9] = NCI Yeast Anticancer Drug Screen. Data for the cln2 rad14 strain (AID 165);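 also: 0% = growth equal to vehicle treated cultures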; details: S. cerevisiae cln2 rad14 strain, stronger effect = higher value
Outline: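 Growth of compound-exposed yeast (cln2 rad14 genotype) measured and expressed as inhibition relative to vehicle.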

[10] = NCI Yeast Anticancer Drug Screen. Data for the bub3 strain (AID 167); details: S. cerevisiae bub3 mutant strain, stronger effect = higher value
Outline: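 Yeast carrying a defined mutation is treated with each compound, and growth is compared with that of vehicle-exposed cells to give inhibition.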

[11] = NCI Yeast Anticancer Drug Screen. Data for the wt2 strain (AID 169);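 also: 0% = growth of vehicle-treated yeast cultures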; details: S. cerevisiae wt2 strain growth inhibition, stronger effect = higher value
Outline: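 Genetically defined yeast strains from a DNA-repair/cell-cycle panel were used. Compound-exposed yeast growth was measured, and the inhibition was calculated relative to vehicle treatment.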

[12] = NCI Yeast Anticancer Drug Screen. Data for the mlh1 strain (AID 171);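 also: 0% = growth of vehicle-treated control cultures of the same strain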; details: S. cerevisiae mlh1 strain growth inhibition, stronger effect = higher value
Outline: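 Here the genetically defined yeast mutant is grown with each compound, and the extent to which its growth falls below that of vehicle-exposed cells is reported.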

[13] = NCI Yeast Anticancer Drug Screen. Data for the sgs1 strain (AID 173);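 also: 0% = growth of vehicle-only control cultures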; details: S. cerevisiae sgs1 mutant, stronger effect = higher value
Outline: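 Relative growth inhibition, referenced to vehicle, was determined in a yeast strain with a defined alteration affecting DNA damage repair or cell cycle control after compound exposure.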

[14] = NCI Yeast Anticancer Drug Screen. Data for the mlh1 rad18 strain (AID 175); details: S. cerevisiae mlh1 rad18 strain growth inhibition, stronger effect = higher value
Outline: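 In this whole-cell yeast screen, a strain with altered DNA damage repair is challenged with compound, and its growth is measured against matched vehicle-treated controls.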

[15] = NCI Yeast Anticancer Drug Screen. Data for the rad18 strain (AID 177); details: S. cerevisiae rad18 mutant growth inhibition, stronger effect = higher value
Outline: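 Screen uses a yeast strain with a defined lesion in DNA damage repair; compound effect is read as loss of growth compared to untreated vehicle cultures.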

[16] = at 5.0 µM (retest, dose inferred, filed as 0.5)
[17] = at 50.0 µM (retest, dose inferred, filed as 5.0)

In the case of `COC(=O)c1n[nH]c(C)c1N=NN(C)CCC#N`, the growth inhibition ([1]; at 1.2 µM) is reported as 46%, the growth inhibition ([1]; at 3.7 µM) is reported as 91% (active) and the growth inhibition ([1]; at 11.0 µM) is reported as 97% (active). The growth inhibition ([1]; at 33.0 µM) was 98% (active), the growth inhibition ([1]; at 100.0 µM) was 99% (active) and the growth inhibition ([2]; at 1.2 µM) was -6%. The growth inhibition ([2]; at 3.7 µM) was -5%, the growth inhibition ([2]; at 11.0 µM) was 97% (active) and the growth inhibition ([2]; at 33.0 µM) was 99% (active). The growth inhibition ([2]; at 100.0 µM) was 99% (active), the growth inhibition ([3]; at 1.2 µM) was 26% and the growth inhibition ([3]; at 3.7 µM) was 77% (active). The growth inhibition ([3]; at 11.0 µM) was 95% (active), the growth inhibition ([3]; at 33.0 µM) was 97% (active) and the growth inhibition ([3]; at 100.0 µM) was 99% (active). For the same compound, the growth inhibition ([4]; at 1.2 µM) was 18%, the growth inhibition ([4]; at 3.7 µM) was 81% (active) and the growth inhibition [4, 16] was 69%. For the same compound, the growth inhibition ([4]; at 11.0 µM) was 96% (active), the growth inhibition ([4]; at 33.0 µM) was 98% (active) and the growth inhibition [4, 17] was 96% (active). For the same compound, the growth inhibition ([4]; at 50.0 µM) was 98.5% (active), the growth inhibition ([4]; at 100.0 µM) was 99% (active) and the growth inhibition ([5]; at 1.2 µM) was 2%. The growth inhibition ([5]; at 3.7 µM) was 3%, the growth inhibition [5, 16] was -31% and the growth inhibition ([5]; at 11.0 µM) was 99% (active). The growth inhibition ([5]; at 33.0 µM) was 99% (active), the growth inhibition [5, 17] was 98% (active) and the growth inhibition ([5]; at 50.0 µM) was 99.2% (active). The growth inhibition ([5]; at 100.0 µM) was 99% (active), the growth inhibition ([6]; at 1.2 µM) was 1% and the growth inhibition ([6]; at 3.7 µM) was 11%. The growth inhibition ([6]; at 11.0 µM) was 72% (active), the growth inhibition ([6]; at 33.0 µM) was 99% (active) and the growth inhibition ([6]; at 100.0 µM) was 99% (active). The growth inhibition [7, 16] was -11%, the growth inhibition [7, 17] was 96% (active) and the growth inhibition ([7]; at 50.0 µM) was 98.8% (active). The growth inhibition ([8]; at 1.2 µM) was -2%, the growth inhibition ([8]; at 3.7 µM) was -3% and the growth inhibition ([8]; at 11.0 µM) was 95% (active). The growth inhibition ([8]; at 33.0 µM) was 99% (active), the growth inhibition ([8]; at 100.0 µM) was 99% (active) and the growth inhibition [9, 16] was -41%. The growth inhibition [9, 17] was 98% (active), the growth inhibition ([9]; at 50.0 µM) was 97.8% (active) and the growth inhibition ([10]; at 1.2 µM) was -21%. For the same compound, the growth inhibition ([10]; at 3.7 µM) was -16%, the growth inhibition [10, 16] was -71% and the growth inhibition ([10]; at 11.0 µM) was 80% (active). For the same compound, the growth inhibition ([10]; at 33.0 µM) was 99% (active), the growth inhibition [10, 17] was 97% (active) and the growth inhibition ([10]; at 50.0 µM) was 99% (active). The growth inhibition ([10]; at 100.0 µM) was 98% (active), the growth inhibition ([11]; at 1.2 µM) was 0% and the growth inhibition ([11]; at 3.7 µM) was 11%. The growth inhibition ([11]; at 11.0 µM) was 99% (active), the growth inhibition ([11]; at 33.0 µM) was 99% (active) and the growth inhibition ([11]; at 100.0 µM) was 99% (active). For the same compound, the growth inhibition ([12]; at 1.2 µM) was 7%, the growth inhibition ([12]; at 3.7 µM) was 0% and the growth inhibition ([12]; at 11.0 µM) was 98% (active). The growth inhibition ([12]; at 33.0 µM) was 99% (active), the growth inhibition ([12]; at 100.0 µM) was 99% (active) and the growth inhibition ([13]; at 1.2 µM) was 15%. The growth inhibition ([13]; at 3.7 µM) was 70% (active), the growth inhibition ([13]; at 11.0 µM) was 99% (active) and the growth inhibition ([13]; at 33.0 µM) was 99% (active). For the same compound, the growth inhibition ([13]; at 100.0 µM) was 99% (active), the growth inhibition [14, 16] was -49% and the growth inhibition [14, 17] was 97% (active). The growth inhibition ([14]; at 50.0 µM) was 98.8% (active), the growth inhibition ([15]; at 1.2 µM) was 16% and the growth inhibition ([15]; at 3.7 µM) was 68%. For the same compound, the growth inhibition ([15]; at 11.0 µM) was 95% (active), the growth inhibition ([15]; at 33.0 µM) was 98% (active) and the growth inhibition ([15]; at 100.0 µM) was 99% (active).
